Assay results reported in ChEMBL document CHEMBL1961873, “Compounds: GSK PKIS; Assays: Nanosyn kinase panel” (2012).

Experiments:
[1] = test system: Epidermal growth factor receptor (Homo sapiens), P00533 [T790M]; details: at 1 µM
[2] = test system: Epidermal growth factor receptor (Homo sapiens), P00533 [L858R,T790M]; details: at 0.1 µM
[3] = test system: Epidermal growth factor receptor (Homo sapiens), P00533 [L858R,T790M]; details: at 1 µM
[4] = biological target: Ephrin type-A receptor 2 (Homo sapiens) (UniProt P29317); details: at 0.1 µM
[5] = biological target: Ephrin type-A receptor 2 (Homo sapiens) (UniProt P29317); details: at 1 µM
[6] = biological target: T1, Ephrin type-A receptor 3 (Homo sapiens) (UniProt P29320); details: at 0.1 µM
T1 sequence (whole entry): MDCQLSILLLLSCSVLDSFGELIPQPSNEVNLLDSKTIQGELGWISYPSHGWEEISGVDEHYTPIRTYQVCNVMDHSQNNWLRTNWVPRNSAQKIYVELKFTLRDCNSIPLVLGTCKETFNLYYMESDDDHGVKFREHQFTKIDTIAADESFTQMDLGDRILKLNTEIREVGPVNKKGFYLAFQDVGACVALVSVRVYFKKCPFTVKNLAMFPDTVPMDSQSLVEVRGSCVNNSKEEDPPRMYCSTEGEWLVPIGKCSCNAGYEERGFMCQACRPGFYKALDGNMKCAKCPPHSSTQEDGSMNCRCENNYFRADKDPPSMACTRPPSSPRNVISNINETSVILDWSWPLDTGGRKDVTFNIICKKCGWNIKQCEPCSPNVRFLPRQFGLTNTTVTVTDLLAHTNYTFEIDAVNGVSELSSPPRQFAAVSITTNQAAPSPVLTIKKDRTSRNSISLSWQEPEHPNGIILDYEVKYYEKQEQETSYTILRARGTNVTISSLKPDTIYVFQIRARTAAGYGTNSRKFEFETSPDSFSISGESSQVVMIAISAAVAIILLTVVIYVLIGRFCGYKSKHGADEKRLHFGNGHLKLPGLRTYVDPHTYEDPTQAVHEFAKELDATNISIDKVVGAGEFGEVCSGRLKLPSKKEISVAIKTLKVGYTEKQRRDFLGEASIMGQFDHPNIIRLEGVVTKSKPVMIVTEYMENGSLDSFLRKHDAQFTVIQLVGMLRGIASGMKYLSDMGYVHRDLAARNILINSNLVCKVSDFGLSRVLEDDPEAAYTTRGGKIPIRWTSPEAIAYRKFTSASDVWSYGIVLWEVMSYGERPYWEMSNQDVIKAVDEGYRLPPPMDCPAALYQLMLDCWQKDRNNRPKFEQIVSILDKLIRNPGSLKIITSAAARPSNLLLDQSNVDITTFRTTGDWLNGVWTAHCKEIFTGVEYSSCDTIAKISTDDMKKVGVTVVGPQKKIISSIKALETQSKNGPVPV

[7] = biological target: T1, Ephrin type-A receptor 3 (Homo sapiens); details: at 1 µM
[8] = biological target: Ephrin type-A receptor 4 (Homo sapiens) (UniProt P54764); details: at 0.1 µM
[9] = biological target: Ephrin type-A receptor 4 (Homo sapiens) (UniProt P54764); details: at 1 µM
[10] = biological target: T2, Ephrin type-B receptor 2 (Homo sapiens) (UniProt P29323); details: at 0.1 µM;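 note: reported as mean inhibition of EPHB2, from the GSK PKIS dataset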
T2 sequence (whole entry): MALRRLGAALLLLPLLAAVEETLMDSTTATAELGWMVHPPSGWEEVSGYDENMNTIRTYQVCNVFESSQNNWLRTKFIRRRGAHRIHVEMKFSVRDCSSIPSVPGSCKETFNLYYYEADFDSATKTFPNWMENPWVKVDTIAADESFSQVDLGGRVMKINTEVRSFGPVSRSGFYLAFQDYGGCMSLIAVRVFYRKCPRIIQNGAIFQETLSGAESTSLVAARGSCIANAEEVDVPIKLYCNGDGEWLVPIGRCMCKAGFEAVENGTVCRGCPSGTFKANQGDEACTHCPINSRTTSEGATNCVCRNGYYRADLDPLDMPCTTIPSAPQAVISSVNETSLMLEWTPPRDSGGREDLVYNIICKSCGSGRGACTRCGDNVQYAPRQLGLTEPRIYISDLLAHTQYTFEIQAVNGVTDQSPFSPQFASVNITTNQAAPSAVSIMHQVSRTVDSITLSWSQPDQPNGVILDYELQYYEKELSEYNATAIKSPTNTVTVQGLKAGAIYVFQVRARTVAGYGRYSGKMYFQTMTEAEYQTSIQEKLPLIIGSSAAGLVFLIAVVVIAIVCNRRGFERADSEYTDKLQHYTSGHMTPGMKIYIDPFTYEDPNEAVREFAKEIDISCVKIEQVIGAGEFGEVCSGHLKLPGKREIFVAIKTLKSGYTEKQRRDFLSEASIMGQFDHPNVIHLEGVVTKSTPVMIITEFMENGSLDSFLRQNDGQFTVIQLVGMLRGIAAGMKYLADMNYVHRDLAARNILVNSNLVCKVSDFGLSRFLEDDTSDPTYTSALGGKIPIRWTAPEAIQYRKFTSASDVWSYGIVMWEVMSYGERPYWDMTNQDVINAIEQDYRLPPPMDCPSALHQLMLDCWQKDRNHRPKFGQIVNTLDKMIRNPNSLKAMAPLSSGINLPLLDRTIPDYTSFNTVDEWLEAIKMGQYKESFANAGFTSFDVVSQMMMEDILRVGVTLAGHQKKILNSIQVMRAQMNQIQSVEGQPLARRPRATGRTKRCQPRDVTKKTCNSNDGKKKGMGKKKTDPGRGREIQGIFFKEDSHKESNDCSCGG

Sequence of Epidermal growth factor receptor (Homo sapiens), P00533 [L858R,T790M] (P00533 whole entry T790M/L858R, looked up): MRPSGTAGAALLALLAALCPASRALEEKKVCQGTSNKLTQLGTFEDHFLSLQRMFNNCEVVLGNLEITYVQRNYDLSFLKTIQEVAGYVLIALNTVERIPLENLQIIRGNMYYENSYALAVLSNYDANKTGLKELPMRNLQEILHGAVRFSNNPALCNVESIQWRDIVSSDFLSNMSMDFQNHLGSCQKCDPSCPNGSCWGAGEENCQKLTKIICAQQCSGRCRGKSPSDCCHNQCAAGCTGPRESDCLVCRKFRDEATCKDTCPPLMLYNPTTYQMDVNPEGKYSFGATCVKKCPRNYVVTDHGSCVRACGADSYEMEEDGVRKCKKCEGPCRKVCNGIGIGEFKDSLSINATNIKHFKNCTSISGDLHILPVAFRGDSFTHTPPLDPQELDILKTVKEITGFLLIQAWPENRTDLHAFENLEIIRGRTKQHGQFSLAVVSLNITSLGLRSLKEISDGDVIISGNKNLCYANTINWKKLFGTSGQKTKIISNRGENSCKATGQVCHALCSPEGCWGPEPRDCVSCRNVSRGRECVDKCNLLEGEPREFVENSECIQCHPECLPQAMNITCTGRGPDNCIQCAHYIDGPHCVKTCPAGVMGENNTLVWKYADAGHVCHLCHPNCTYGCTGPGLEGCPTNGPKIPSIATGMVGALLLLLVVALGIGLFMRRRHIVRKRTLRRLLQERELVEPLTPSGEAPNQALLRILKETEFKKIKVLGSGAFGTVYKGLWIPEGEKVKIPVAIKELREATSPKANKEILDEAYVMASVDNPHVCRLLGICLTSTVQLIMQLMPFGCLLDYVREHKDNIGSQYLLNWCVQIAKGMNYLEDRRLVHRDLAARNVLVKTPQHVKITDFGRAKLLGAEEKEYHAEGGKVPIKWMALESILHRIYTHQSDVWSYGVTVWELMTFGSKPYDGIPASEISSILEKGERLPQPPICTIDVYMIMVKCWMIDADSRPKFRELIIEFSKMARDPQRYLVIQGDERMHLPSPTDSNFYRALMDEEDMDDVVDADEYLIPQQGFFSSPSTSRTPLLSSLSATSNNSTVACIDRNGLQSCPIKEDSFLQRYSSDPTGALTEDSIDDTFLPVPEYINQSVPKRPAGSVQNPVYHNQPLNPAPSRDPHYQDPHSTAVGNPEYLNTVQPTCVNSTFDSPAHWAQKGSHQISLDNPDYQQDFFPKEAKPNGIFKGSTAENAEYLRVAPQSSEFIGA
Sequence of Ephrin type-A receptor 4 (Homo sapiens) (P54764 whole entry): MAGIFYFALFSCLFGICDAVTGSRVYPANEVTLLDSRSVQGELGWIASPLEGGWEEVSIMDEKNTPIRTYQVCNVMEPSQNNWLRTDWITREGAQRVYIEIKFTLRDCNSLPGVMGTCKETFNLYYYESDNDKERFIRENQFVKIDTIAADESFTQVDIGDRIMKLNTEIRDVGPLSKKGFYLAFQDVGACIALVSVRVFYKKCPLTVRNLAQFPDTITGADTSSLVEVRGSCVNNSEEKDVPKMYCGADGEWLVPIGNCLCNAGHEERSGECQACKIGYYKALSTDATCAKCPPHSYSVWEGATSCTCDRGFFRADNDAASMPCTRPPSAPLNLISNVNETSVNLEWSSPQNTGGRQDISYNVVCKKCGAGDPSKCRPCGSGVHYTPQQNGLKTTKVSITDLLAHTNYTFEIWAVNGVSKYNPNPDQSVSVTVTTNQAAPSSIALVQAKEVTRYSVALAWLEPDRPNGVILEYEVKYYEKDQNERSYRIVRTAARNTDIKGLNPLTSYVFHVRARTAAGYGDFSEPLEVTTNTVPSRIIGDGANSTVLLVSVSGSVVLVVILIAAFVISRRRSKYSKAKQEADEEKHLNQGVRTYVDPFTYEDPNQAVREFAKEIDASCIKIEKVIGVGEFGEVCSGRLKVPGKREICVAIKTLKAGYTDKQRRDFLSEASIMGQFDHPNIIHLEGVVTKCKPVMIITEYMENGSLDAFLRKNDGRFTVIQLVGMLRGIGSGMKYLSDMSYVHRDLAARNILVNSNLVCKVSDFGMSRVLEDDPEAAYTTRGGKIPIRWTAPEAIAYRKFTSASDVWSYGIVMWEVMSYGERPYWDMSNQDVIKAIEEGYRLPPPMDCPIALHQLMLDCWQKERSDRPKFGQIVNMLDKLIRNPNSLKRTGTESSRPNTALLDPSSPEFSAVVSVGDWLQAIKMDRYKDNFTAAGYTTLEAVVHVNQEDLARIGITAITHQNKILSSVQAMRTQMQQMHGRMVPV
Sequence of Ephrin type-A receptor 2 (Homo sapiens) (P29317 whole entry): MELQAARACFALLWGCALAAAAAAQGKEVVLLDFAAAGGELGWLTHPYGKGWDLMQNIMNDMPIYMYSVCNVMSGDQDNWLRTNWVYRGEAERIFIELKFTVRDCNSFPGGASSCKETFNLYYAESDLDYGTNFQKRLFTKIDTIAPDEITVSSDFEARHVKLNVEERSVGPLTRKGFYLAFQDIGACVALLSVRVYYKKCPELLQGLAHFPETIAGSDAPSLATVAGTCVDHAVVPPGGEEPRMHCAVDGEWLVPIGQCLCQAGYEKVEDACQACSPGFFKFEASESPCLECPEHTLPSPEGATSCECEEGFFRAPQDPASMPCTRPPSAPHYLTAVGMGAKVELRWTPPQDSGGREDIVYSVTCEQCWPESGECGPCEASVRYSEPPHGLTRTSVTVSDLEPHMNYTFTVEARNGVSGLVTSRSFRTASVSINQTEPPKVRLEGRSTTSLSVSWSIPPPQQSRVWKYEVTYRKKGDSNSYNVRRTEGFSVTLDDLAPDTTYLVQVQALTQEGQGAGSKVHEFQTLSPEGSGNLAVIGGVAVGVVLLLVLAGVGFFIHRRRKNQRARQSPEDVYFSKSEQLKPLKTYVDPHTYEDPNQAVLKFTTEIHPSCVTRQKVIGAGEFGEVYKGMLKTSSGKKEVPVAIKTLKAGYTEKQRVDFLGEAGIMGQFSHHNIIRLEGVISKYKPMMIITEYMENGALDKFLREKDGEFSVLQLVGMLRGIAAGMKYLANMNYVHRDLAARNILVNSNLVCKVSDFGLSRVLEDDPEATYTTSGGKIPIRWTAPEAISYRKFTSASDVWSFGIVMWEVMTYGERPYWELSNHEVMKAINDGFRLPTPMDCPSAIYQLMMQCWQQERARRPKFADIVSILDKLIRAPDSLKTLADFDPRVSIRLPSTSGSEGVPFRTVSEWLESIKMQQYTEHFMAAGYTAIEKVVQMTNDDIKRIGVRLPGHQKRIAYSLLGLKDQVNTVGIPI
Sequence of Epidermal growth factor receptor (Homo sapiens), P00533 [T790M] (P00533 whole entry T790M): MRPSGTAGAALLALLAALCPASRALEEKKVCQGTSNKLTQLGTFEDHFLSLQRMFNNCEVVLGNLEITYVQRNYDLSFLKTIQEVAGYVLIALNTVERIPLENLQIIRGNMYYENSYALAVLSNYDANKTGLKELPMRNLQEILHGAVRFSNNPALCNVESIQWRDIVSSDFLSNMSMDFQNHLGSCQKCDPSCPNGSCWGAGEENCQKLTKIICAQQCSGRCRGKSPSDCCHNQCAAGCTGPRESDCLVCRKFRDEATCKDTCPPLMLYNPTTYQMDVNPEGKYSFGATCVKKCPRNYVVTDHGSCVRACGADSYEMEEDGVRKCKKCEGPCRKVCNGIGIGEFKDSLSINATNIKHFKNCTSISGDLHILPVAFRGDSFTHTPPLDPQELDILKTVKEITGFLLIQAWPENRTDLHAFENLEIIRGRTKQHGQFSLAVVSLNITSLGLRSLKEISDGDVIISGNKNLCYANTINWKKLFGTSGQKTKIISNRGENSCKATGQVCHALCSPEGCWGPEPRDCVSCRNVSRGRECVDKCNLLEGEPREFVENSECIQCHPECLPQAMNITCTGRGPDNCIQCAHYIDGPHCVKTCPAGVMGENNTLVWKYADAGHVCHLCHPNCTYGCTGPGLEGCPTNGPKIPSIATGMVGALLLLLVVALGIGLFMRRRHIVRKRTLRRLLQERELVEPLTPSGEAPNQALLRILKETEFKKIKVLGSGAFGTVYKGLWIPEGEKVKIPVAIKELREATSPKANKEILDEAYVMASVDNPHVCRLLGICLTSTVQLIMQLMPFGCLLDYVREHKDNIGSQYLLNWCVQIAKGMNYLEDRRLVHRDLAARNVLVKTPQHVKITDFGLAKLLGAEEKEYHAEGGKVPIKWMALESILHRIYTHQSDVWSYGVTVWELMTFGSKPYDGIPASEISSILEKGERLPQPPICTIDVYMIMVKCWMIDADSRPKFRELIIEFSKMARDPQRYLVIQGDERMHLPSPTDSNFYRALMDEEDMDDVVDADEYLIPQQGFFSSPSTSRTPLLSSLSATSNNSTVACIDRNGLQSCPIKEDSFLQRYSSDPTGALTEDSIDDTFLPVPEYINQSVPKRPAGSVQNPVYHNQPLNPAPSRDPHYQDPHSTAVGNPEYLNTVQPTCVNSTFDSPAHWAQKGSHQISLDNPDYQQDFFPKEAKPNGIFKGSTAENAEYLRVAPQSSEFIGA

SMILES | inhibition [1] [%] | inhibition [2] [%] | inhibition [3] [%] | inhibition [4] [%] | inhibition [5] [%] | inhibition [6] [%] | inhibition [7] [%] | inhibition [8] [%] | inhibition [9] [%] | inhibition [10] [%]
CS(=O)(=O)Nc1cccc(-c2ccc3c(NC(=O)C4CC4)n[nH]c3c2)c1 | -1.01 | 0.55 | -1.6 | 0.19 | 1.68 | 1.66 | -1.02 | 1.83 | -7.46 | -4.01
COc1cc(/C=N/Nc2ncnc3c2cnn3C(C)C)ccc1O | 0.47 | -0.23 | 2.31 | 1.56 | 21.1 | 3.55 | 7.89 | 7.43 | 32.9 | 5.57
COc1cccc(-n2ncc3c(N/N=C/c4ccc(C)cc4)ncnc32)c1 | 2.25 | 1.79 | 2.55 | 2.45 | 1.1 | 3.28 | 3.46 | 7.44 | 11.3 | 6.77
O=S(=O)(CCOCc1ccc(-c2ccc3ncnc(Nc4ccc(OCc5cccc(F)c5)c(Cl)c4)c3c2)o1)c1ccccc1 | 2.25 | -3.02 | 1.89 | -3.01 | -2.3 | -1.7 | 0.9 | 2.2 | 5.8 | 8
COc1cc2ncnc(Nc3ccc4c(cnn4Cc4ccccc4)c3)c2cc1OC | 36.2 | 1.03 | 3.09 | -2.8 | -2.26 | 1.64 | 2.12 | 4.83 | 6.82 | 4.85
NS(=O)(=O)c1ccc(N/N=C2\C(=O)Nc3ccc(Cl)cc32)cc1 | 4.35 | -0.89 | 2.78 | 1.86 | 1.3 | 4.83 | 4.35 | 7.66 | 12.2 | 3.99
Cc1cc(O)cc(C)c1/C=C/c1cncc(C(=O)N(C)C)c1 | 0.44 | -0.03 | -0.26 | 2.13 | 4.81 | 6.48 | 8.52 | 8.99 | 18.6 | 9.34
N#Cc1c(NC(=O)c2ccccc2F)sc2c1CCCC2 | -1.31 | -0.25 | -0.34 | -2.61 | -2.44 | -3.2 | -1.65 | -3.04 | -0.99 | -7.95
NS(=O)(=O)c1cccc(-c2cc3ccncc3cc2OCc2ccccc2)c1 | 1.71 | 1.48 | 0.67 | 1.97 | 1.53 | 2.7 | 3.87 | 8.09 | 5.03 | 4.23
Nc1ccc(C#Cc2cncnc2Nc2ccc(OCc3cccc(F)c3)c(Cl)c2)cc1 | 2.68 | -0.93 | 0.42 | 0.44 | 0.03 | 3.68 | 3.02 | 6.49 | 8.04 | 1.34
FC(F)(F)c1ccc(-c2nn3ncccc3c2-c2ccnc(Nc3ccc4c(c3)OCCO4)n2)cc1 | 7.94 | 0.49 | 10.3 | 4.63 | 3.45 | 0.34 | 2.49 | 1.05 | 21.2 | 3.69
Cc1ccc2c(-c3ccnc(Nc4cccc(C(F)(F)F)c4)n3)c(-c3ccccc3)nn2n1 | 57.7 | 35.2 | 87.6 | 0.69 | 4.04 | 5.98 | 15.1 | 8.59 | 33.9 | 17.6
Cc1ccc(O)cc1Nc1ccnc2ccc(S(C)(=O)=O)cc12 | 7.86 | 4.88 | 5.18 | 91.3 | 95.7 | 92.2 | 81.5 | 89.3 | 93.5 | 83.6
CCOc1nccc2c1nc(-c1nonc1N)n2CC | 5.62 | -0.04 | 4.96 | 2.57 | 1.93 | 2.43 | 6.98 | 11.7 | -8.98 | 9.96
ON=C1CCc2cc(-c3nc(C4CCNCC4)[nH]c3-c3ccncc3)ccc21 | -1.84 | -1.88 | 0.18 | 1.25 | 0.6 | 0.3 | -2.2 | -1.9 | -7.94 | -5.22
CN1CCN(C(=O)c2ccc(NC(=O)Nc3ccc(N(C)c4ccnc(Nc5ccc(CS(C)(=O)=O)cc5)n4)cc3)cc2)CC1 | 1.47 | -1.16 | 2.86 | 0.47 | 5.09 | 0.72 | 4.49 | 5.53 | 22.9 | 8.44
NS(=O)(=O)c1ccc(-c2cc3ccncc3cc2OCc2ccccc2)cc1 | 4.44 | 2.11 | 2.39 | 0.69 | 0.7 | 2.29 | 3.77 | 9.03 | 10.4 | 7.31

SMILES | inhibition [1] [%] | inhibition [2] [%] | inhibition [3] [%] | inhibition [4] [%] | inhibition [5] [%] | inhibition [6] [%] | inhibition [7] [%] | inhibition [8] [%] | inhibition [9] [%] | inhibition [10] [%]
NC(=O)c1cccc(Nc2nccc(Nc3cccc(F)c3)n2)c1 | 1.97 | -1.09 | 2.58 | -0.63 | 17.9 | 0.42 | 7.65 | 5.65 | 29.1 | 3.44
COc1ccc(-c2nn3ncccc3c2-c2ccnc(Nc3cccc(C(F)(F)F)c3)n2)cc1 | 2.06 | -0.41 | 7.35 | 0.1 | -0.64 | 4.37 | 5.21 | 5.95 | 8.87 | 2.91
Nc1nccc(-c2c(-c3ccc(F)cc3)ncn2CCCN2CCOCC2)n1 | 3.66 | 3.71 | 0.56 | -0.08 | 0.96 | 0.74 | 3.02 | 7.96 | 9.12 | 4.96
NS(=O)(=O)c1ccc(NC=C2C(=O)Nc3ccc4ncsc4c32)cc1 | 2.64 | 3.17 | 9.63 | 2.13 | 7.25 | 5.57 | 12.8 | 11.3 | 33.7 | 4.62
NS(=O)(=O)c1ccc(Nc2cc(-c3cccc(O)c3)n[nH]2)cc1 | 3.02 | 4.99 | 3.61 | 1.13 | 0.64 | 6.18 | 6.36 | 10.1 | 7.86 | 6.18
OCc1ccc(-c2nc(-c3ccccn3)c(-c3ccc4c(c3)OCO4)[nH]2)cc1 | 0.84 | 3.54 | 0.26 | 2.78 | 2.31 | 6.06 | 6.97 | 9.84 | 7.48 | 12.2
CCCN1CCCC(c2ccc(Nc3nc(Nc4cc(F)ccc4C(N)=O)c4cc[nH]c4n3)c(OC)c2)C1 (stereo not given) | 79.3 | 55.5 | 85.6 | -1.17 | -1.1 | 3.86 | 4.27 | 8.97 | 4.53 | 8.14
COC(=O)c1ccc2c(c1)C(=Cc1cc(Br)c(O)c(Br)c1)C(=O)N2 | 0.92 | -1.65 | 2.81 | 1.71 | 0.89 | 0.28 | 4.62 | 6.35 | 12.2 | 6.3
C[C@@H](Oc1cc(-n2cnc3ccc(OC[C@@H](O)CO)cc32)sc1C(N)=O)c1ccccc1Cl | -1.48 | -1.15 | -0.33 | -4.23 | -4.51 | -2.37 | 1.69 | -2.22 | -0.2 | -0.2
COc1ccc2ncnc(Nc3ccc(OCc4ccccc4)cc3)c2c1 | 5.68 | 2.24 | 4.15 | 1.06 | 0.85 | 2.45 | 3.28 | 5.9 | 5.92 | 3.16
COc1cccc(-n2nc(C)c3c(N/N=C(\C)c4ccncc4)ncnc32)c1 | -1.56 | -0.53 | -1.32 | -1.68 | -1.94 | -0.57 | 2.37 | 3.69 | 6.36 | 2.52
NS(=O)(=O)c1cccc(Nc2cc(-c3ccc(F)cc3)n[nH]2)c1 | 3.89 | 0.96 | 2.35 | 0.44 | 0.73 | 4.22 | 4.16 | 8.18 | 10 | 5.43
Cc1nc(-c2ccccc2)n2nc(NCCCN3CCOCC3)ncc12 | 2 | -0.39 | 3.29 | 0.3 | -0.95 | 3.7 | 4.01 | 5.25 | 8.81 | -0.43
CN(C)CCCn1c(-c2nonc2N)nc2cnccc21 | 4.68 | -0.67 | 3.5 | 0.86 | 0.27 | 4.17 | 5.42 | 4.85 | 3.54 | 3.03
COc1cc2ncn(-c3cc(OCc4ccccc4S(C)(=O)=O)c(C#N)s3)c2cc1OC | 8.63 | 16.9 | 62.5 | 9.06 | 34.4 | 8.09 | 13.6 | 15.2 | 57.3 | 14
O=C1Nc2ccccc2/C1=C/Nc1ccc2[nH]c(=O)[nH]c2c1 | 7.07 | 4.62 | 3.05 | 2.36 | 3.88 | 5.7 | 9.27 | 12.9 | 16.3 | 15.9
